Experimental data taken from PubChem BioAssay AID1159580 (chemical genetic matrix, 2015).
About 2,000 (36%) of roughly 5,500 compounds were called active. Not shown: some 18% with an inconclusive outcome. Rule as the data show it: active = normalized growth mostly below about 0.91 (no sharp cut-off); inconclusive = no clear call, values can overlap the other calls; inactive = mostly above about 0.92. This is one part of the list.

Test: chemical genetic growth profiling, strain panel (AID 1159580);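 also: tested at 20 µM; growth read once vehicle control cultures reached saturation at 30 °C; 1 = growth at the plate median or of vehicle wells; lower values mean less growth of the strain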
Details: S. cerevisiae deletion strains, growth OD
[1] = locus YAR019C, strain CDC15, active compounds read low
[2] = locus YBL105C, strain PKC1, active compounds read low
[3] = locus YBR135W, strain CKS1, active compounds read low
[4] = locus YBR136W, strain MEC1, active compounds read low
[5] = locus YBR160W, strain CDC28, active compounds read low
[6] = locus YDL017W, strain CDC7, active compounds read low
[7] = locus YDL028C, strain MPS1, active compounds read low
[8] = locus YDL101C, strain DUN1, active compounds read low
[9] = locus YDL108W, strain KIN28, active compounds read low
[10] = locus YDL132W, strain cdc53, active compounds read low
[11] = locus YDL214C, strain PRR2, active compounds read low
[12] = locus YDR052C, strain DBF4, active compounds read low
[13] = locus YDR054C, strain cdc34, active compounds read low
[14] = locus YDR226W, strain ADK1, active compounds read low
[15] = locus YDR477W, strain SNF1, active compounds read low
[16] = locus YER123W, strain YCK3, active compounds read low
[17] = locus YER133W, strain GLC7, active compounds read low
[18] = locus YFL009W, strain cdc4, active compounds read low
[19] = locus YFL029C, strain CAK1, active compounds read low
[20] = locus YFR003C, strain YPI1, active compounds read low
[21] = locus YFR019W, strain FAB1, active compounds read low
[22] = locus YFR028C, strain CDC14, active compounds read low
[23] = locus YGR040W, strain KSS1, active compounds read low
[24] = locus YGR052W, strain FMP48, active compounds read low
[25] = locus YGR092W, strain DBF2, active compounds read low
[26] = locus YHR030C, strain SLT2, active compounds read low
[27] = locus YHR079C, strain IRE1, active compounds read low
[28] = locus YHR082C, strain KSP1, active compounds read low
[29] = locus YHR205W, strain SCH9, active compounds read low
[30] = locus YIL147C, strain SLN1, active compounds read low
[31] = locus YJL095W, strain BCK1, active compounds read low
[32] = locus YJL128C, strain PBS2, active compounds read low
[33] = locus YJL157C, strain FAR1, active compounds read low
[34] = locus YJR016C, strain ILV3, active compounds read low
[35] = locus YJR066W, strain TOR1 (second series), active compounds read low
[36] = locus YJR066W, strain TOR1, active compounds read low
[37] = locus YKL048C, strain ELM1, active compounds read low
[38] = locus YKL067W, strain YNK1, active compounds read low
[39] = locus YKL101W, strain HSL1, active compounds read low
[40] = locus YKL193C, strain SDS22, active compounds read low
[41] = locus YKL203C, strain TOR2, active compounds read low
[42] = locus YLR113W, strain HOG1, active compounds read low
[43] = locus YLR133W, strain CKI1, active compounds read low
[44] = locus YLR403W, strain SFP1, active compounds read low
[45] = locus YML070W, strain DAK1, active compounds read low
[46] = locus YMR001C, strain CDC5, active compounds read low
[47] = locus YMR205C, strain PFK2 (second series), active compounds read low
[48] = locus YMR277W, strain FCP1, active compounds read low
[49] = locus YNL006W, strain LST8, active compounds read low
[50] = locus YNL020C, strain ARK1, active compounds read low
[51] = locus YNL161W, strain CBK1, active compounds read low
[52] = locus YNL183C, strain NPR1, active compounds read low
[53] = locus YNL207W, strain RIO2, active compounds read low
[54] = locus YNL222W, strain SSU72, active compounds read low
[55] = locus YNL307C, strain MCK1 (second series), active compounds read low
[56] = locus YOL078W, strain AVO1, active compounds read low
[57] = locus YOL136C, strain PFK27, active compounds read low
[58] = locus YOR061W, strain CKA2, active compounds read low
[59] = locus YOR119C, strain RIO1, active compounds read low
[60] = locus YOR231W, strain MKK1, active compounds read low
[61] = locus YOR329C, strain SCD5, active compounds read low
[62] = locus YPL031C, strain PHO85, active compounds read low
[63] = locus YPL153C, strain RAD53, active compounds read low
[64] = locus YPL204W, strain HRR25, active compounds read low
[65] = locus YPL209C, strain IPL1, active compounds read low
[66] = locus YPL256C, strain CLN2, active compounds read low
[67] = locus YPR025C, strain CCL1, active compounds read low
[68] = locus YPR106W, strain ISR1, active compounds read low
[69] = locus YPR111W, strain DBF20, active compounds read low
[70] = strain NNK1, active compounds read low
[71] = strain TSCII, active compounds read low

Measured: normalized growth

Cc1cc(/C(N)=N\OC(=O)C(C)(C)C)cc(/C(N)=N\OC(=O)C(C)(C)C)c1
active: [42] 0.858
inactive: [1] 0.977 | [2] 0.985 | [3] 0.992 | [4] 0.969 | [5] 0.98 | [6] 0.989 | [7] 0.949 | [8] 0.985 | [9] 0.983 | [10] 0.987 | [11] 0.968 | [12] 0.996 | [13] 0.985 | [14] 0.979 | [15] 0.991 | [16] 0.974 | [17] 0.977 | [18] 0.982 | [19] 0.986 | [20] 0.989 | [21] 0.979 | [22] 0.983 | [23] 0.979 | [24] 1.02 | [25] 1.02 | [26] 0.904 | [27] 1.02 | [28] 1.06 | [29] 0.974 | [30] 0.964 | [31] 0.992 | [32] 0.937 | [33] 1 | [34] 0.993 | [35] 0.962 | [36] 1 | [37] 0.987 | [38] 0.953 | [39] 0.954 | [40] 0.983 | [41] 1.08 | [43] 1 | [44] 0.997 | [45] 0.966 | [46] 0.969 | [47] 0.991 | [48] 0.972 | [49] 0.984 | [50] 0.989 | [51] 0.988 | [52] 1.03 | [53] 0.989 | [54] 0.979 | [55] 0.947 | [56] 0.992 | [57] 0.962 | [58] 1 | [59] 1.03 | [60] 1 | [61] 0.99 | [62] 0.997 | [63] 0.965 | [64] 0.969 | [65] 0.991 | [66] 0.922 | [67] 0.989 | [68] 0.978 | [69] 0.954 | [70] 0.982 | [71] 0.967

COc1c(Br)csc1C(=O)O/N=C(/N)c1cc(C(F)(F)F)cc(C(F)(F)F)c1
inactive: [1] 0.994 | [2] 0.981 | [3] 0.99 | [4] 0.988 | [5] 0.979 | [6] 0.985 | [7] 0.988 | [8] 0.954 | [9] 0.987 | [10] 0.989 | [11] 1.05 | [12] 0.99 | [13] 0.989 | [14] 0.986 | [15] 1.05 | [16] 0.999 | [17] 1.03 | [18] 0.995 | [19] 0.96 | [20] 0.988 | [21] 1 | [22] 0.987 | [23] 1.06 | [24] 1.1 | [25] 1 | [26] 1.1 | [27] 1.07 | [28] 1.14 | [29] 1.03 | [30] 0.993 | [31] 1.09 | [32] 0.956 | [33] 1.01 | [34] 0.979 | [35] 0.99 | [36] 1.15 | [37] 1.01 | [38] 1.01 | [39] 1.05 | [40] 0.987 | [41] 1.14 | [42] 1.02 | [43] 1.03 | [44] 1.05 | [45] 1.04 | [46] 0.989 | [47] 0.999 | [48] 0.99 | [49] 0.995 | [50] 1.03 | [51] 0.982 | [52] 1.03 | [53] 0.989 | [54] 0.985 | [55] 1.05 | [56] 0.986 | [57] 1.03 | [58] 0.97 | [59] 1.13 | [60] 1.03 | [61] 0.995 | [62] 1.06 | [63] 1.04 | [64] 1.07 | [65] 0.985 | [66] 1.01 | [67] 0.987 | [68] 0.967 | [69] 0.964 | [70] 1 | [71] 0.993

Cn1ncc(C(=O)O/N=C(/N)c2cc(C(F)(F)F)cc(C(F)(F)F)c2)c1-n1cccc1
inactive: locus YAL013W, strain DEP1, active compounds read low 1.02 | locus YBR229C, strain ROT2, active compounds read low 1.01 | [8] 1.01 | locus YDL134C, strain PPH21, active compounds read low 1.02 | locus YDR150W, strain NUM1, active compounds read low 0.963 | locus YEL061C, strain CIN8, active compounds read low 0.999 | locus YGR078C, strain PAC10, active compounds read low 1 | [26] 0.972 | locus YHR087W, strain rtc3, active compounds read low 0.996 | locus YJR043C, strain POL32, active compounds read low 0.999 | locus YJR075W, strain HOC1, active compounds read low 0.972 | locus YKL190W, strain CNB1, active compounds read low 1.01 | locus YLR039C, strain RIC1, active compounds read low 0.958 | locus YLR058C, strain SHM2 (second series), active compounds read low 1 | locus YLR085C, strain ARP6, active compounds read low 0.984 | locus YLR262C, strain YPT6, active compounds read low 1.03 | locus YML094W, strain GIM5, active compounds read low 0.988 | locus YMR219W, strain ESC1, active compounds read low 1 | locus YMR263W, strain SAP30, active compounds read low 0.934 | locus YMR307W, strain GAS1, active compounds read low 1.03 | locus YNL153C, strain GIM3, active compounds read low 0.996 | locus YNL298W, strain CLA4 (second series), active compounds read low 1.02 | locus YNL322C, strain KRE1, active compounds read low 0.991 | locus YNR030W, strain Alg12, active compounds read low 1.02 | locus YOL006C, strain TOP1, active compounds read low 0.98 | locus YPL055C, strain LGE1, active compounds read low 0.88 | locus YPL241C, strain CIN2, active compounds read low 0.935 | locus YPR135W, strain CTF4, active compounds read low 0.961
